Experimental data taken from PubChem BioAssay (Tox21).
Inconclusive results are not listed. Calls of active or inactive are those of the source. Unless noted, calls follow the shape of the full dose curve.

How the values were obtained:
[1] = qHTS assay to identify small molecule agonists of the peroxisome proliferator-activated receptor delta (PPARd) signaling pathway - cell viability counter screen (AID 743211; active = well fitted curve in the direction sought with a large enough effect in the repeat runs; an effect the other way counts as inactive or inconclusive; also: nearly all actives have a fitted effect of over 55% in size)
Method in brief: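 In the same wells used for beta-lactamase reporter measurement, cytotoxicity is scored by CellTiter-Glo. HEK293H PPARd-bla cells receive compound for 17 h at 37C following a 5 h settling period.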

[2] = qHTS assay to identify small molecule antagonists of the peroxisome proliferator-activated receptor delta (PPARd) signaling pathway - cell viability counter screen (AID 743213; active = well fitted curve in the direction sought with a large enough effect in the repeat runs; an effect the other way counts as inactive or inconclusive; also: nearly all actives have a fitted effect of over 50% in size)
Method in brief: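 HEK293H PPARd UAS-bla cells, 5 h pre-incubation, compound + L165041 300 nM final, 17 h 37 C; B/G FRET substrate 2 h RT; then CellTiter-Glo 30 min RT, luminescence.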

[3] = qHTS assay to identify small molecule agonists of the farnesoid-X-receptor (FXR) signaling pathway - cell viability counter screen (AID 743218; active = well fitted curve in the direction sought with a large enough effect in the repeat runs; an effect the other way counts as inactive or inconclusive; also: nearly all actives have a fitted effect of over 45% in size)
Method in brief: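 Luminescence from CellTiter-Glo, read after 30 min at RT, reports viability of GeneBLAzer FXR-UAS-bla HEK 293T cells treated 16 h with compounds in the wells used for the beta-lactamase reporter.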

[4] = biological target: Bile acid receptor (Homo sapiens) (UniProt Q96RI1); experiment: qHTS assay to identify small molecule agonists of the farnesoid-X-receptor (FXR) signaling pathway (AID 743220; active = well fitted activation curve with a large enough effect in the signal ratio in the repeat runs, not every such curve was filed as active; the % refers to the signal ratio)
Bile acid receptor (Homo sapiens), sequence (Q96RI1 whole entry, looked up): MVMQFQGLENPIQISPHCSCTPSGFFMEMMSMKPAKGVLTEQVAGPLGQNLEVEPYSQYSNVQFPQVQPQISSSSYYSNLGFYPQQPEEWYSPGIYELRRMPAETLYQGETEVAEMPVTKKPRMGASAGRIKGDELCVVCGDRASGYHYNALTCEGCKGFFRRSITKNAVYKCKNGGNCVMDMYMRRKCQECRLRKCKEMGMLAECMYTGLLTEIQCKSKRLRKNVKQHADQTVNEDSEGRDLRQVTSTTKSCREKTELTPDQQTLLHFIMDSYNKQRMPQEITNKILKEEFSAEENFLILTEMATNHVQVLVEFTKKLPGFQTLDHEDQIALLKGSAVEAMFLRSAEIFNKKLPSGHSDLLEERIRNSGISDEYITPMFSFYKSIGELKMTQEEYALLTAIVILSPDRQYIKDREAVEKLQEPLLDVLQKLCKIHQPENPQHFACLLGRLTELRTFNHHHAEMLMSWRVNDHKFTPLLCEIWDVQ
Method in brief: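 FXR-UAS-bla HEK 293T cells carrying a UAS-driven beta-lactamase reporter were plated for 5 h at 37C/5% CO2, then exposed to DMSO-dissolved Tox21 10K compounds for 16 h at 37C. A LiveBLAzer B/G FRET substrate was loaded for 2 h at room temperature before fluorescence reading.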

[5] = qHTS assay to identify small molecule antagonists of the farnesoid-X-receptor (FXR) signaling pathway - cell viability counter screen (AID 743221; active = well fitted cell-killing curve with a large enough effect in the repeat runs, not every such curve was filed as active; also: nearly all actives have a fitted effect of over 50% in size)
Method in brief: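 Here viability was scored by luminescence after CellTiter-Glo addition to wells already read for beta-lactamase. Prior treatment: compound plus CDCA (50 uM final), 16 h, 37 C, HEK 293T FXR-bla cells.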

[6] = biological target: Vitamin D3 receptor (Homo sapiens) (UniProt P11473); experiment: qHTS assay to identify small molecule agonists of the vitamin D receptor (VDR) signaling pathway (AID 743222)
Vitamin D3 receptor (Homo sapiens), sequence (P11473 whole entry, looked up): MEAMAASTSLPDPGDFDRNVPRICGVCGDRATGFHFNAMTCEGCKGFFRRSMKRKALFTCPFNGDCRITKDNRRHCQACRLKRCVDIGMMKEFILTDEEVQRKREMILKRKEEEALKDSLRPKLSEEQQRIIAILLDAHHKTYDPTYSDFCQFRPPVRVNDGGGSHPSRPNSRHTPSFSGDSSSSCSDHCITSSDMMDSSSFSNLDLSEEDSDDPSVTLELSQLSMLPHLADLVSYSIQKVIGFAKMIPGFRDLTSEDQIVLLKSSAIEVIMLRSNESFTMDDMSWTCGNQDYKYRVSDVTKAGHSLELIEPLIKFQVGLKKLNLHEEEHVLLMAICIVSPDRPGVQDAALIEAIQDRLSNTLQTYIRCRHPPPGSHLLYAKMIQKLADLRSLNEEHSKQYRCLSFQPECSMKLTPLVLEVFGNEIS
Method in brief: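 Beta-lactamase reporter readout (LiveBLAzer B/G FRET, 2 h RT) in VDR-bla cells after 16 h compound treatment at 37C, 5% CO2; cells pre-incubated 4 h before pin transfer of DMSO solutions.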

[7] = biological target: Vitamin D3 receptor (Homo sapiens) (UniProt P11473); experiment: qHTS assay to identify small molecule antagonists of the vitamin D receptor (VDR) signaling pathway (AID 743223; active = well fitted inhibition curve with a large enough effect in the signal ratio in the repeat runs, not every such curve was filed as active; the % refers to the signal ratio)
Method in brief: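 Inhibition of agonist-driven VDR signalling is scored in VDR-bla cells: 3 nM final 1alpha,25-dihydroxyvitamin D3 plus compound, 16 h at 37C, then beta-lactamase detection by FRET substrate fluorescence after 2 h.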

[8] = qHTS assay to identify small molecule agonists of the vitamin D receptor (VDR) signaling pathway - cell viability counter screen (AID 743224; active = well fitted curve in the direction sought with a large enough effect in the repeat runs; an effect the other way counts as inactive or inconclusive; also: series mostly up to about 63 µM; nearly all actives have a fitted effect of over 50% in size)
Method in brief: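 Cytotoxicity counter screen: VDR-bla cells, 16 h compound exposure at 37C, 5% CO2; CellTiter-Glo luminescence, 30 min RT, same wells as bla read.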

[9] = qHTS assay to identify small molecule agonists of the NFkB signaling pathway (AID 1159509; active = well fitted curve in the direction sought with a large enough effect in the signal ratio in the repeat runs, not every such curve was filed as active; the % refers to the signal ratio; also: series mostly up to about 61 µM)
Method in brief: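 Pathway activation was measured in ME-180 cells stably expressing beta-lactamase under NF-kB response element control. Substrate cleavage was read as the 460/530 nm emission shift after 5 hr compound incubation.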

[10] = qHTS assay to identify small molecule agonists of the NFkB signaling pathway - cell viability counter screen (AID 1159515); also: series mostly up to about 61 µM; nearly all actives have a fitted effect of over 55% in size
Method in brief: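 ME-180 NFkB-bla cells, 2,000/well; overnight attach; compound 5 hr, 37 C/5% CO2; LiveBLAzer substrate 1.5 hr RT; then CellTiter-Glo in same wells, 30 min RT, luminescence read.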

[11] = qHTS assay to identify small molecule agonists of the endoplasmic reticulum stress response signaling pathway (AID 1159516; active = well fitted activation curve with a large enough effect in the signal ratio in the repeat runs, not every such curve was filed as active; the % refers to the signal ratio)
Method in brief: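 HeLa ESRE-bla reporter line; cpd 5 h, 37 C/5% CO2; LiveBLAzer B/G FRET substrate 2 h RT; ex 405, em 460/530 nm.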

[12] = qHTS assay to identify small molecule agonists of the endoplasmic reticulum stress response signaling pathway - cell viability counter screen (AID 1159517);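 also: HeLa cells carrying an ER stress response element beta-lactamase reporter; series mostly up to about 61 µM; nearly all actives have a fitted effect of over 50% in size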
Method in brief: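 In parallel with the ESRE reporter read, cytotoxicity was scored by CellTiter-Glo luminescence (30 min, room temperature) on HeLa ESRE-bla cells dosed for 5 hr.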

[13] = biological target: Nuclear receptor ROR-gamma (Homo sapiens) (UniProt P51449); experiment: qHTS assay to identify small molecule antagonists of the retinoid-related orphan receptor gamma (ROR-gamma) signaling pathway (AID 1159521; active = well fitted curve in the direction sought with a large enough effect in the repeat runs; an effect the other way counts as inactive or inconclusive)
Method in brief: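 Test compounds were applied to Tet-on RORγ CHO cells 2 h ahead of doxycycline hyclate (1 uM final). Luciferase reporter activity was quantified by luminescence after 16 h at 37 C and 5% CO2.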

[14] = qHTS assay to identify small molecule agonists of the AP-1 signaling pathway - cell viability counter screen (AID 1159525); also: nearly all actives have a fitted effect of over 55% in size
Method in brief: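 Same-well cytotoxicity counter screen of the Tox21 10K library in ME-180 cells. The readout is ATP-dependent luminescence after 5 h compound treatment. Data are normalised to DMSO and tetra n-octyl ammonium bromide controls.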

[15] = qHTS assay to identify small molecule agonists of the AP-1 signaling pathway (AID 1159526)
[16] = qHTS assay to identify small molecule antagonists of the retinoid-related orphan receptor gamma (ROR-gamma) signaling pathway - cell viability counter screen (AID 1159520; active = well fitted curve in the direction sought with a large enough effect in the repeat runs; an effect the other way counts as inactive or inconclusive; also: nearly all actives have a fitted effect of over 50% in size)
Method in brief: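 Tet-on ROR gamma CHO cells were given compounds for 2 hr, then doxycycline hyclate at 1 uM final, and incubated 16 hr at 37 C. Viability was measured as ATP content by CellTiter-Glo luminescence.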

[17] = biological target: Peroxisome proliferator-activated receptor delta (Homo sapiens) (UniProt Q03181); experiment: qHTS assay to identify small molecule agonists of the peroxisome proliferator-activated receptor delta (PPARd) signaling pathway (AID 743212)
Peroxisome proliferator-activated receptor delta (Homo sapiens), sequence (Q03181 whole entry, looked up): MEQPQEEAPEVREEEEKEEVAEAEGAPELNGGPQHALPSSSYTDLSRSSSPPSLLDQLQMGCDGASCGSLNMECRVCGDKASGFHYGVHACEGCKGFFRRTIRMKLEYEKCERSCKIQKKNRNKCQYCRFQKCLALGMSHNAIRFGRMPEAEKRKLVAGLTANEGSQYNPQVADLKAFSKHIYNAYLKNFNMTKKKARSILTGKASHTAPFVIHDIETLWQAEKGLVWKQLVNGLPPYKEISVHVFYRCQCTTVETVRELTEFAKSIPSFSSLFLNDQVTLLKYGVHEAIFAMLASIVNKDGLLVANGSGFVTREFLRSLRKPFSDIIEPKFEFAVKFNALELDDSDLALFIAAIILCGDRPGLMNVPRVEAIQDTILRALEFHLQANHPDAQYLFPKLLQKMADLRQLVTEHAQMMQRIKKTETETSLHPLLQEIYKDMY
Method in brief: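 Tox21 library screened in GeneBLAzer PPARd UAS-bla HEK293H cells. After compound treatment at 37 C, a FRET-based beta-lactamase substrate was applied for 2 h and fluorescence recorded.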

[18] = biological target: Peroxisome proliferator-activated receptor delta (Homo sapiens) (UniProt Q03181); experiment: qHTS assay to identify small molecule antagonists of the peroxisome proliferator-activated receptor delta (PPARd) signaling pathway (AID 743215; active = well fitted inhibition curve with a large enough effect in the signal ratio in the repeat runs, not every such curve was filed as active; the % refers to the signal ratio;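 also: cells stimulated with agonist L165041 at 300 nM final during compound exposure; series mostly up to about 62 µM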)
Method in brief: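 HEK293H GeneBLAzer PPARd UAS-bla reporter cells; cpd + L165041 300 nM final, 17 h 37 C; LiveBLAzer B/G FRET substrate 2 h RT; fluorescence intensity read-out. Antagonist mode.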

[19] = qHTS assay to identify small molecule antagonists of the vitamin D receptor (VDR) signaling pathway - cell viability counter screen (AID 743225; active = well fitted curve in the direction sought with a large enough effect in the repeat runs; an effect the other way counts as inactive or inconclusive; also: nearly all actives have a fitted effect of over 50% in size)
Method in brief: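 Compounds were pinned onto VDR-bla HEK 293T cells together with 1-alpha,25-dihydroxyvitamin D3 at 3 nM final. After 16 h at 37C and 5% CO2 plus the reporter readout, cell viability was measured by CellTiter-Glo luminescence (30 min, room temperature).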

[20] = biological target: Bile acid receptor (Homo sapiens) (UniProt Q96RI1); experiment: qHTS assay to identify small molecule antagonists of the farnesoid-X-receptor (FXR) signaling pathway (AID 743217; active = well fitted inhibition curve with a large enough effect in the signal ratio in the repeat runs, not every such curve was filed as active; the % refers to the signal ratio)
Method in brief: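 Read-out: beta-lactamase FRET fluorescence (LiveBLAzer B/G substrate, 2 h, room temperature) in GeneBLAzer FXR-UAS-bla HEK 293T cells. Compounds were co-dosed with 50 uM chenodeoxycholic acid (final) and incubated 16 h at 37 °C.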

Measured: Potency

CO[Si](CCCNCCC[Si](OC)(OC)OC)(OC)OC
not listed: [16] | [17] | [18] | [19] | [20]
inactive: all other assays above

CCCCCC[C@@H](CCC)C(=O)O
not listed: [1] | [4] | [14] | [17] | [18] | [19] | [20]
inactive: all other assays above

CC(C)[N+](C)(C)CC(O)COc1cccc2ccccc12 (centres undefined)
not listed: [3] | [4] | [6] | [7] | [16] | [19] | [20]
inactive: all other assays above

CC(=O)NC(Cc1ccccc1)C(=O)O (centres undefined)
not listed: [1] | [5] | [16] | [18] | [20]
inactive: all other assays above

OCc1ccccn1
not listed: [1] | [3] | [4] | [6] | [7] | [8] | [16] | [20]
inactive: all other assays above

NS(=O)(=O)c1cc2c(cc1Cl)NC(CSCc1ccccc1)=NS2(=O)=O
not listed: [4] | [12]
inactive: all other assays above

NC1CCN(c2cccc(Cl)n2)CC1
not listed: [16] | [18] | [19]
inactive: all other assays above

O=S(=O)(c1cccc2cnccc12)N1CCCNCC1
not listed: [1] | [3] | [7] | [14] | [18] | [20]
inactive: all other assays above

C=CCSCC1Nc2cc(Cl)c(S(N)(=O)=O)cc2S(=O)(=O)N1 (centres undefined)
not listed: [1] | [2] | [3] | [16] | [18]
inactive: all other assays above

OCCCCCCO
not listed: [6] | [16]
inactive: all other assays above

Cc1nc(-c2ccc(OCC(C)C)c(C#N)c2)sc1C(=O)O
not listed: [3] | [4] | [6] | [7] | [16] | [17] | [18] | [20]
inactive: all other assays above

CC(C)c1cccc(C(C)C)c1N
not listed: [4] | [16] | [19] | [20]
inactive: all other assays above

C=C(C)C(=O)NCCC[N+](C)(C)C
not listed: [12]
inactive: all other assays above

O=[N+]([O-])c1ccc(CCO)cc1
not listed: [3] | [16]
inactive: all other assays above

CCO[Si](C)(OCC)OCC
not listed: [2] | [3] | [4] | [16] | [20]
inactive: all other assays above

C[N+](C)(C)CC[N+]1(C)Cc2c(Cl)c(Cl)c(Cl)c(Cl)c2C1
not listed: [4] | [12] | [16] | [20]
inactive: all other assays above

CC(C)CCCC(C)CCCC(C)CCCCC(C)CCCC(C)CCCC(C)C (centres undefined)
not listed: [3] | [4] | [8] | [12] | [14] | [18] | [20]
inactive: all other assays above
